According to PubChem BioAssay (NCATS):
Inconclusive results are not listed. Activity calls are given as the source filed them. Unless noted, the call rests on the fitted dose curve; in most records, active means well fitted curve in the direction sought with a large enough effect; inconclusive means small, poorly fitted or top-dose-only effect, or another doubt; inactive means no such curve, though single readings can be large; an effect the other way counts as inactive or inconclusive.

Assays:
[1] = Cell Viability - BJ (AID 421; calls by dose curve;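 further: potency means the concentration at half of the fitted maximal effect; cells exposed to compound for 40 hours at 37 °C before readout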); settings: BJ fibroblast viability, qHTS
Method in brief: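 Cytotoxicity in human BJ foreskin fibroblasts is scored as loss of cellular ATP after a 40-hour exposure, measured by luciferase luminescence. Controls are DMSO and 100 uM tamoxifen.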

[2] = Cell Viability - HepG2 (AID 433; calls by dose curve;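 further: potency means the concentration at half of the fitted maximal effect; cells exposed to compound for 40 hours; potency for ATP loss meaning cytotoxicity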); settings: qHTS
Method in brief: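 HepG2 hepatocellular carcinoma cells (1500/well) were treated with compounds for 40 h at 37 °C in complete medium; intracellular ATP was read by CellTiter-Glo luminescence. Data were normalized to DMSO and 100 uM tamoxifen, and AC50 came from Hill fits.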

[3] = Cell Viability - Mesenchymal (AID 546); settings: mesenchymal cells viability, qHTS; activity change, negative = cytotoxicity: at 91.7 µM (top of the series);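 further: cells exposed to compound for 40 hours before reading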
Method in brief: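 AC50 values reflect the drop in intracellular ATP in a human kidney mesenchymal line derived from normal glomeruli. Treatment lasts 40 hr at 37 °C in complete medium, and the signal comes from CellTiter-Glo luminescence.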

[4] = Cellular Toxicity (caspase-3) Jurkat (AID 655); settings: Jurkat caspase-3 activation, luminescence; caspase-3 activation: at 92.2 µM (top of the series), DMSO = 0%, tamoxifen = 100%;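 further: cells exposed to compound for 16 h at 37 °C before reading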
Method in brief: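 Jurkat cells (5000/well) in complete medium were treated with compounds for 16 hr at 37 °C, then Caspase-Glo 3/7 luminescence was read after 20 min at room temperature. Data normalized to DMSO (basal) and 100 uM tamoxifen (100%); AC50 from Hill fit.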

[5] = Cell Viability - LYMP1-002 - Assay at 16 hr (AID 948); settings: LYMP1-002 lymphoblastoid cell viability; series mostly up to 92.2 µM;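 further: 0% = DMSO alone and full effect = 92 µM tetraoctylammonium bromide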
Method in brief: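 Human lymphoblastoid cells (LYMP1-002), 2500/well, were preincubated 5 hr at 37 C, then exposed to compounds for 16 hr at 37 C in complete medium. Cellular ATP was read by CellTiter-Glo luminescence after 30 min at room temperature; AC50 from Hill fits.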

[6] = MultiTox-Fluor Cytotoxicity Assay - LYMP1-002 - Live Cells (AID 955); settings: LYMP1-002 lymphoblastoid live-cell protease fluorescence viability; series mostly up to 46.1 µM; further: on the % scale 0 is the no-effect control and ±100 the full control effect
Method in brief: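 Cytotoxicity in the human lymphoblastoid line LYMP1-002 is measured as loss of live-cell protease activity after 16 h treatment in complete culture medium. AC50 is derived from Hill-equation fits of qHTS concentration-response data.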

[7] = Cell Viability - LYMP2-003 (AID 965); settings: LYMP2-003 lymphoblastoid cell viability; series mostly up to 92.2 µM;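 further: cells exposed to compounds for 24 h before reading; 0% = DMSO only and full effect = 92 µM tetraoctylammonium bromide; nearly all actives have a fitted effect of over 50% in size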
Method in brief: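 Human lymphoblastoid cells (2500/well) were pre-incubated 5 hr at 37 C, then exposed to compounds over a concentration range for 24 hr at 37 C. Intracellular ATP was read by CellTiter-Glo luminescence; AC50 came from Hill-equation fits.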

[8] = Cell Viability - LYMP2-011 (AID 969); settings: LYMP2-011 lymphoblastoid cells viability; series mostly up to 92.2 µM;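 further: 0% = DMSO only and full inhibition = 92 µM tetraoctylammonium bromide; nearly all actives have a fitted effect of over 60% in size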
Method in brief: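 Acute toxicity is scored as a concentration-dependent drop in intracellular ATP of a human lymphoblastoid line after 24 hr treatment. Values are AC50s modeled with the Hill equation.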

[9] = Cell Viability - LYMP2-013 (AID 970); settings: LYMP2-013 lymphoblastoid cells viability; series mostly up to 92.2 µM;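 further: 0% = DMSO only and full inhibition = tetraoctylammonium bromide control; nearly all actives have a fitted effect of over 55% in size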
Method in brief: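 Acute toxicity was measured in human lymphoblastoid cells (2500/well) exposed to compound titrations for 24 hr, with ATP luminescence (CellTiter-Glo) as read-out and AC50 fitted by Hill equation.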

[10] = Cell Viability - LYMP2-023 (AID 975); settings: LYMP2-023 lymphoblastoid cell viability; series mostly up to 92.2 µM;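 further: cellular ATP measured by luciferase luminescence as viability proxy; plate controls were DMSO only for no effect and 92 µM tetraoctylammonium bromide control for full effect; nearly all actives have a fitted effect of over 55% in size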
Method in brief: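 Concentration-dependent drop in intracellular ATP measures acute cytotoxicity in a human lymphoblastoid line treated for 24 hours in complete culture medium. AC50 values are taken from Hill-equation fits of qHTS data.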

[11] = Cell Viability - LYMP2-002 (AID 977); settings: LYMP2-002 lymphoblastoid cell viability, qHTS; series mostly up to 92.2 µM;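 further: compound exposure lasted 24 h at 37 °C; plate controls were DMSO only for no effect and 92 µM tetraoctylammonium bromide for full effect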
Method in brief: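 Cytotoxicity is scored as concentration-dependent loss of cellular ATP in a human lymphoblastoid line after 24 hr compound treatment at 37 C. AC50 is obtained by modelling concentration-response data with the Hill equation.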

[12] = Cell Viability - LYMP2-008 (AID 980); settings: LYMP2-008 lymphoblastoid cell viability, qHTS; series mostly up to 92.2 µM; further: on the % scale 0 is the no-effect control and ±100 the full control effect; nearly all actives have a fitted effect of over 60% in size
Method in brief: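 Acute cytotoxicity is scored as concentration-dependent loss of cellular ATP in a human lymphoblastoid line after 24 hr treatment at 37 C. ATP is quantified by luciferase luminescence.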

[13] = Cell Viability - LYMP2-012 (AID 982); settings: LYMP2-012 lymphoblastoid cell viability qHTS; series mostly up to 92.2 µM;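 further: cellular ATP by luciferase luminescence where a drop means cytotoxicity; cells exposed to compound for one day before reading; 0% = DMSO only and full loss = 92 µM tetraoctylammonium bromide; nearly all actives have a fitted effect of over 55% in size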
[14] = Cell Viability - LYMP2-020 (AID 986); settings: series mostly up to 92.2 µM;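 further: plate controls were DMSO only for no effect and tetraoctylammonium bromide at 92 µM for full effect; nearly all actives have a fitted effect of over 55% in size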
Method in brief: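 Acute cytotoxicity in a human lymphoblastoid line is scored as a concentration-dependent fall in cellular ATP after 24 hr at 37 C in complete medium. The positive control is tetraoctylammonium bromide, and potency is given as Hill-fit AC50.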

[15] = Cell Viability - LYMP2-024 (AID 988); settings: LYMP2-024 lymphoblastoid cell viability; series mostly up to 92.2 µM;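 further: plate controls were DMSO only for no effect and 92 µM tetraoctylammonium bromide for full effect; nearly all actives have a fitted effect of over 60% in size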
Method in brief: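 Acute toxicity is measured as concentration-dependent loss of intracellular ATP in a human lymphoblastoid line treated 24 hours at 37 C. Luciferase luminescence quantifies ATP; AC50 values come from standard Hill-equation modelling.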

[16] = Cell Viability - LYMP1-002 - Assay at 40 hr (AID 994); settings: LYMP1-002 lymphoblastoid cell viability; series mostly up to 92.2 µM;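 further: 0% = DMSO only and full inhibition = 92 µM tetraoctylammonium bromide; nearly all actives have a fitted effect of over 60% in size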
Method in brief: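 Viability in the human lymphoblastoid line was measured as intracellular ATP via CellTiter-Glo after 40 hr compound exposure. Tetraoctylammonium bromide served as positive control.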

[17] = qHTS assay for small molecule antagonists of retinoid X receptor alpha signaling (AID 588546); settings: HEK293T RXRa-UAS-bla, beta-lactamase ratio, antagonist mode; measured here: W530 green channel, cytotoxicity proxy;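 further: cells stimulated with 9-cis-retinoic acid as agonist; on the % scale 0 is the no-effect control and ±100 the full control effect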
Method in brief: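 Beta-lactamase reporter inhibition, read as CCF4 fluorescence ratio (ex 405, em 460/530 nm) after 2 h at RT. HEK293T UAS-bla cells, 2500/well, were stimulated with 9-cis-RA at 500 or 100 nM final alongside test compound for 18 h at 37 C.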

[18] = qHTS assay for environmental chemicals that activate the Aryl hydrocarbon Receptor (AhR) signaling pathway (AID 651777); settings: 1A2-DRE human hepatoma cells, luciferase, 24 h; activation: stronger effect = higher value; further: % of control where 0% means no effect; nearly all actives have a fitted effect of over 15% in size
Method in brief: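 Human hepatoma 1A2-DRE cells stably carrying a DRE/CYP1A2 promoter–luciferase reporter, 1,200 cells/well, exposed to compound 24 hr at 37 C. Luciferase read by One-Glo luminescence after 30 min at room temperature; increased signal marks AhR activation.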

[19] = Cell Viability - LYMP2-006 (AID 978); settings: LYMP2-006 lymphoblastoid cell viability, qHTS; series mostly up to 92.2 µM
Method in brief: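 Human lymphoblastoid cells, 2500 per well, were preincubated 5 hr at 37 C, then exposed to compounds for 24 hr at 37 C in complete medium. Viability was read as intracellular ATP by CellTiter-Glo luminescence; AC50 from Hill-equation fits of qHTS concentration-response data.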

[20] = Cell Viability - LYMP2-022 (AID 987); settings: LYMP2-022 lymphoblastoid cell viability; series mostly up to 92.2 µM
Method in brief: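 Acute toxicity in a human lymphoblastoid line is scored as decreased intracellular ATP after 24 hr compound treatment at 37 C. ATP is measured by CellTiter-Glo luminescence; curves are fitted with the Hill equation to give AC50.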

C=C(C#N)C(=O)OCC
inactive: Potency [1] > 92 µM | Potency [2] > 92 µM | Potency [3] | Potency [4] | Potency [5] | outcome [6] | Potency [7] | Potency [8] | Potency [9] | Potency [10] | Potency [11] | Potency [12] | Potency [13] | Potency [14] | Potency [15] | Potency [16] | activation [18] -0.801%
-6.72%: max response [17]

O=[N+]([O-])c1ccc(F)cc1F
-4.17%: max response [17]
inactive: Potency [1] > 92 µM | Potency [2] > 92 µM | Potency [3] | Potency [4] | Potency [5] | outcome [6] | Potency [7] | Potency [8] | Potency [9] | Potency [10] | Potency [11] | Potency [19] | Potency [12] | Potency [16] | activation [18] 0.688%

Clc1nc2ccccc2nc1Cl
-14.8%: max response [17]
inactive: Potency [1] > 92 µM | Potency [2] > 92 µM | Potency [3] | Potency [4] | Potency [5] | outcome [6] | Potency [7] | Potency [8] | Potency [10] | Potency [11] | Potency [19] | Potency [12] | Potency [16] | activation [18] 0.0222%

O=C1OC(=O)c2ccccc21
4.94%: max response [17]
inactive: Potency [1] > 92 µM | Potency [2] > 92 µM | Potency [3] | Potency [5] | outcome [6] | Potency [7] | Potency [8] | Potency [9] | Potency [10] | Potency [11] | Potency [19] | Potency [12] | Potency [13] | Potency [14] | Potency [20] | Potency [15] | Potency [16]

C=CC(=O)CC
8.25%: max response [17]
inactive: Potency [1] > 92 µM | Potency [2] > 92 µM | Potency [3] | Potency [4] | Potency [5] | outcome [6] | Potency [7] | Potency [8] | Potency [9] | Potency [10] | Potency [11] | Potency [19] | Potency [12] | Potency [13] | Potency [14] | Potency [20] | Potency [15] | Potency [16] | activation [18] 1.17%

CCCCC(CC)COCCCN (configuration not stated)
inactive: Potency [1] > 92 µM | Potency [2] > 92 µM | Potency [3] | Potency [4] | Potency [5] | outcome [6] | Potency [7] | Potency [8] | Potency [9] | Potency [10] | Potency [11] | Potency [19] | Potency [12] | Potency [13] | Potency [14] | Potency [20] | Potency [15] | Potency [16] | activation [18] -0.398%
3.99%: max response [17]

Cc1ccccc1OCC1CO1 (configuration not stated)
inactive: Potency [1] > 92 µM | Potency [2] > 92 µM | Potency [3] | Potency [4] | Potency [5] | outcome [6] | Potency [7] | Potency [8] | Potency [9] | Potency [10] | Potency [11] | Potency [19] | Potency [12] | Potency [13] | Potency [14] | Potency [20] | Potency [15] | Potency [16] | activation [18] -0.0777%
-1.65%: max response [17]
